This note sets out measurements from PubChem BioAssay (Tox21).

Several values for one entry are separate records, joined by “and”; a condition that tells them apart may be missing. Equal entries are not always repeated. Results filed as inconclusive are left out. Where a call stands in place of a potency, no number is given. Activity calls are given as the source filed them. The call rests on the fitted dose curve; in most records, active means well fitted cell-killing curve with a large enough effect in the repeat runs; inconclusive means weak or mixed curves, or effect the other way; inactive means flat fitted curve, though single readings scatter.
Potency means the concentration at half of the fitted maximal effect.

This assay can be described thus: cAMP Responsive Elements (CRE) small molecule antagonists, cell-based qHTS assay: qHTS cell viability counter screen (AID 2060913). Further: nearly all actives have a fitted effect of over 40% in size. The following applies: CRE-bla HEK293T viability, CellTiter-Glo luminescence, 5 h; series mostly up to 92.4 µM. Put shortly: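 Viability of NKH477-stimulated (0.25 uM final) CRE-bla HEK293T cells is measured by CellTiter-Glo luminescence following 3 hrs compound exposure at 37 C.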
On the technique in general: In qHTS, concentration-response curves come from the screen itself.
Take `CCCC(=O)Cl`: the Potency entry is “inactive”. Regarding `O=C1OC(c2ccc(O)c(S(=O)(=O)O)c2)(c2ccc(O)c(S(=O)(=O)O)c2)c2c(Br)c(Br)c(Br)c(Br)c21`, the Potency result was “inactive”. `OC(c1ccc(Cl)cc1)(c1cncnc1)c1ccccc1Cl` (stereo not given): the Potency result is “inactive”. As for `OCCN(CCO)CCO`, the Potency result was “inactive”.

For `CN(N=O)c1ccc([N+](=O)[O-])cc1`, the Potency entry was “inactive”. For `CC(C)(C)NCC(O)c1ccccc1Cl` (stereo not given), the Potency entry was “inactive”.

For `CC1N=C(N)OC1c1ccccc1` (stereo not given), the Potency entry was “inactive”. Take `Cc1ccc(N)cc1N`: the Potency entry is “inactive”. As for `CCCCCCCCOC(=O)c1ccc(C(=O)OCCCCCCCC)c(C(=O)OCCCCCCCC)c1`, the Potency entry is “inactive”. In the case of `Oc1cccc2cccnc12`, the Potency result is “inactive”. The entry for `Cc1c([N+](=O)[O-])cc2c(c1[N+](=O)[O-])C(C)(C)CC2(C)C` is “inactive”; for `CC(C(=O)c1ccccc1)N(C)C` (stereo not given) it is “inactive”; for `C=CC(=O)N(C)C` it is “inactive”.

Turning to `Cc1cc(Cl)ccc1N=CN(C)C`, the Potency entry is “inactive”. Then `O=C/C=C/c1ccco1`, with “inactive”. Consider `O=C(O)CF`, for which the Potency entry is “inactive”. The entry for `ClSC(Cl)(Cl)Cl` is “inactive”. Consider `Cc1ccc(OP(=O)(Oc2ccccc2)Oc2ccccc2)cc1`, for which the Potency result was “inactive”. On to `O=C(O)C1C(C(=O)O)C2(Cl)C(Cl)=C(Cl)C1(Cl)C2(Cl)Cl` (stereo not given), for which the Potency entry is “inactive”. `c1ccc(OCC2CO2)cc1` (stereo not given): the Potency result was “inactive”. On to `CC(O)C#N` (stereo not given), for which the Potency result is “inactive”.

For the compound `CC(C)=CC1C(C(=O)OCN2C(=O)C3=C(CCCC3)C2=O)C1(C)C` (stereo not given), the Potency result is “inactive”. For the compound `C=CCO`, the Potency result is “inactive”. Regarding `O=NN1CCCCCC1`, the Potency result is “inactive”. In the case of `CC(CC(C(N)=O)(c1ccccc1)c1ccccc1)N(C)C` (stereo not given), the Potency entry is “inactive”. For the compound `CCOP(=O)(Sc1ccccc1)Sc1ccccc1`, the Potency result is “inactive”.

As for `CCOc1cc(C=O)ccc1O`, the Potency entry is “inactive”. On to `CCNc1nc(NC(C)(C)C)nc(SC)n1`, for which the Potency entry is “inactive”. For `ClCC(Cl)Cl`, the Potency result was “inactive”. For `CCC[N+](=O)[O-]`, the Potency result was “inactive”.

`CCNc1nc(Cl)nc(NCC)n1`: the Potency entry was “inactive”.

Turning to `CN1C(=O)[C@@H](NC(=O)c2cc3ccccc3[nH]2)N=C(c2ccccc2)c2ccccc21`, the Potency result is “inactive”. With `CC[C@H]1C[C@@H]2C[C@H]3c4[nH]c5ccc(OC)cc5c4CCN(C2)[C@@H]13`, the Potency entry was “inactive”. On to `CC(C1CC1)C(O)(Cn1cncn1)c1ccc(Cl)cc1` (stereo not given), for which the Potency result was “inactive”.

As for `CCNc1nc(NC(C)C)nc(SC)n1`, the Potency result was “inactive”. On to `Cc1cc(O)ccc1Cl`, for which the Potency result is “inactive”. Then `NNCCO`, with “inactive”; and `CON(C)C(=O)Nc1ccc(Br)cc1`, with “inactive”; and `CCO/N=C(\CC)C1=C(O)CC(c2c(C)cc(C)cc2C)CC1=O` (stereo not given), with “inactive”. Turning to `CN(C)C(=S)SSC(=S)N(C)C`, the Potency is 12 µM (active) and 9.69 µM (active) and 7.5 µM (active).
